High-throughput results from PubChem BioAssay.
PRMT1 FP inh – blocks human protein arginine methyltransferase 1; 370,000 compounds, 1.3% hits; inhibition, % at 2.79 µM; recombinant PRMT1, activity-based probe fluorescence polarization; Q99873; AID 652257;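 active means inhibition above about 21% made by adding two undisclosed values, limit read from the data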
ABHD5-PLIN5 inh – blocks binding of human ABHD5 to perilipin-5 | Q00G26+Q8WTS1 | Split G. princeps luciferase complementation, luminescence, 4 h | inhibition, % at 4 µM | 360,000 compounds, 0.78% hits;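 active means inhibition above the mean inhibition across every tested compound plus 3 SD, cut at about 22% in these data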;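 further: 0% = DMSO only wells and the 100% control is not disclosed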
TLR4 MyD88 comp – blocks binding of human TLR4 to MyD88; O00206+Q99836; HeLa CL3-4 TLR4/MyD88 BLA complementation, FRET ratio; inhibition, % at 8.4 µM; 200,000 compounds, 0.18% hits; in the data active means inhibition above about 25%;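 further: 0% = vehicle and 100% = reference inhibitor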
NOD2 RIPK2 PPI – inhibitors of human NOD2-RIPK2 interaction; O43353; CHO BLA complementation NOD2-RIPK2, CCF4 ratio; inhibition, % at 4.98 µM; 360,000 compounds, 0.38% hits; AID 624267; in the data active means inhibition above about 21%;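 further: 0% = vehicle only and 100% = reference blocker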
rCAG RNA binder – r(CAG) repeat RNA binding | TO-PRO-1 dye displacement fluorescence | inhibition, % at 3 µM | 370,000 compounds, 1.3% hits;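 active means inhibition above the plate cutoff, the mean of all test compounds on that plate plus 3 SD, cut at about 35% in these data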;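 further: 0% = DMSO alone and 100% = 100 µM mitoxantrone as full dye displacement; higher means more dye released from RNA so lower well fluorescence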
TLR9-MyD88 inh – TLR9-MyD88 interaction inhibition | inhibition, % at 4.98 µM | Q9NR96+Q99836 | 340,000 compounds, 0.21% hits | CHO BLA complementation TLR9-MyD88, CCF4 FRET ratio;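 active means inhibition above the mean over all tested compounds plus 3 SD, cut at about 21% in these data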;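 further: 0% = DMSO only wells and 100% = clavulanate BLA inhibitor control wells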
rCAG binder conf – r(CAG) RNA repeat binding, confirmation | 4,300 compounds, 70% hits | inhibition, % at 3 µM | shares compounds with rCAG RNA binder | TO-PRO-1 dye displacement fluorescence | AID 652065;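 active means inhibition above a per-plate cutoff, the mean inhibition of sample wells plus 3 SD, cut at about 35% in these data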;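 further: loss of TO-PRO-1 fluorescence as compound displaces dye from 1x1 AA loop RNA; 0% = DMSO only wells and 100% = 100 µM mitoxantrone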
DNA CAG counter – DNA CAG dye complex inhibition counter-screen. inhibition, % at 3 µM. shares compounds with rCAG RNA binder. d(CAG) DNA oligo TO-PRO-1 dye displacement, fluorescence. 4,300 compounds, 94% hits;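 active means inhibition above its plate's cutoff, the mean test-well inhibition plus 3 SD, cut at about 4.8% in these data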;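 further: 0% = DNA dye mix with DMSO and 100% = 100 µM mitoxantrone; hits displace the dye from DNA and so lower well fluorescence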
The depositor's hits bear a star; . = no result given; ! = not confirmed by another sample. This is a sample that favours compounds with a hit; in the whole collection about 3.3% have one here.

SMILES	PRMT1 FP inh	ABHD5-PLIN5 inh	TLR4 MyD88 comp	NOD2 RIPK2 PPI	rCAG RNA binder	TLR9-MyD88 inh	rCAG binder conf	DNA CAG counter
COc1ccc(C(=O)/C=C/Nc2ccc(S(=O)(=O)Nc3onc(C)c3C)cc2)cc1	1	-5	-5	-3	47*	0	49*	18*
COc1ccc(OC)c(NC(=O)Nc2nc(C(N)CCc3ccccc3)cs2)c1 (centres undefined)	2	6	.	2	17	.	.	.
Cc1nc(NS(=O)(=O)c2ccccc2)sc1C(=O)N/N=C/c1ccccc1	0	1	.	-5	69*	7	43*	11*
C=CCOC(=O)C1=C(C)N=c2sc(=C3C(=O)N(CC(=O)O)c4ccccc43)c(=O)n2C1c1ccc(OC)cc1 (centres undefined)	5	.	.	.	48*	.	75*	41*
O=C(CN1C(=O)/C(=C/c2ccc(F)cc2)SC1=S)NC1CCS(=O)(=O)C1 (centres undefined)	-1	4	.	-14	1	0	.	.
Cc1c(N=C2SCC(=O)N2/N=C/c2ccccc2)c(=O)n(-c2ccccc2)n1C	-1	4	8	1	-2	9	.	.
COc1ccc(-c2nn(-c3ccccc3)cc2/C=N/NS(=O)(=O)c2ccccc2)cc1	0	-5	4	-1	27	-4	.	.
O=C1CC(c2ccccc2)Oc2ccccc21 (centres undefined)	-1	12	.	-8	0	3	.	.
CC(=O)c1sc(NS(=O)(=O)c2ccc(C)cc2)nc1-c1ccccc1	-6	-5	.	-9	42*	1	34	7.5*
C[C@H]1[C@@H](OC(=O)N2CCCC2)CC[C@@]23CCCN2C(=O)CCC[C@@H]13	-1	.	.	.	.	.	.	.
O=C(c1ccco1)N1CCN(Cc2nnnn2C2CCCCC2)CC1	1	-6	.	-3	1	-8	.	.
CN1C(=O)CC(N2CCC(C(N)=O)(N3CCCCC3)CC2)C1=O (centres undefined)	4	-1	-3	-1	-1	-2	.	.
CC1(C)CC(C(CC(=O)N2CCCC2)Cc2ccccc2)CCO1 (centres undefined)	1	1	.	7	42*	-9	1	0
CCc1noc(C)c1C(=O)NC1CC(C)(C)Cc2c1cnn2-c1ccccc1 (centres undefined)	0	-5	.	-3	-7	8	.	.
O=C(CSc1nc2ccccc2n1Cc1ccc(Cl)cc1)N/N=C/c1ccccc1C(=O)O	3	-2	-6	0	53*	6	56*	18*
COc1cccc(-c2coc3cc4oc(=O)c(CCC(=O)O)c(C)c4cc23)c1	5	0	.	-12	47*	-5	47*	14*
COc1cc(NS(=O)(=O)c2ccc(NC(=S)NC(=O)c3ccc(F)cc3)cc2)nc(OC)n1	3	-10	.	1	24	-3	.	.
CCC1(CC)NC(=O)N(CC(=O)OC(C)C(=O)Nc2cc([N+](=O)[O-])ccc2OC)C1=O (centres undefined)	-5	10	.	-5	0	-10	.	.
O=C(NCCCN1CCOCC1)c1ccc2c(c1)N(Cc1c(F)cccc1Cl)C(=O)CS2	5	4	.	-7	-3	9	.	.
C#CCN1C(=O)S/C(=C\c2ccc(-c3ccc(C(=O)O)cc3C)o2)C1=O	11	-7	.	-4	48*	3	43*	16*
O=C(CSc1nc2ccccc2s1)NNC(=S)Nc1ccc(Br)cc1	5	-19	2	1	53*	5	61*	22*
CCCn1nc([N+](=O)[O-])c(C(C#N)c2nc3ccccc3s2)c(Cl)c1=O (centres undefined)	28*	11	-12	-7	88*	8	83*	46*
C=CCOC(=O)c1cc(-c2ccc(/C=C3\C(=O)NC(=O)C(C#N)=C3C)o2)ccc1Cl	25*	-20	12	-9	63*	1	87*	51*
NC(=O)CC1C(=O)N(c2ccccc2)C(=S)N1NC(=O)c1ccccc1 (centres undefined)	5	11	.	-3	5	8	.	.
Cc1ccc2nc(-c3ccc(F)cc3)c(Cc3ccccc3C(F)(F)F)n2c1	1	-9	.	-2	12	.	.	.
SMILES	PRMT1 FP inh	ABHD5-PLIN5 inh	TLR4 MyD88 comp	NOD2 RIPK2 PPI	rCAG RNA binder	TLR9-MyD88 inh	rCAG binder conf	DNA CAG counter
Cc1cc(NS(=O)(=O)c2ccc(NC(=O)/C=C/c3c(F)cccc3Cl)cc2)no1	1	-1	.	-2	63*	6	51*	19*
CCC(Sc1nc(C)cc(=O)[nH]1)C(=O)Nc1nc(-c2ccccc2)cs1 (centres undefined)	-4	-3	11	-6	49*	-4	60*	23*
O=C(N=Nc1c(O)[nH]c2ccccc12)c1ccccc1NS(=O)(=O)c1cccs1	0	8	7	-14	65*	-1	41*	15*
O=C(O)Cc1ccc(N2N=C(c3ccccc3)CC2=O)cc1	6	-34	.	2	68*	.	22	6.0*
CC1(C(=O)NS(=O)(=O)c2cccc(Cl)c2)CCN1C(=O)c1ccccc1CCc1ccccc1 (centres undefined)	6	-3	.	-6	61*	.	60*	22*
Cc1ccc(CN2CCN(Cc3cccc4nccnc34)CC2CCO)cc1 (centres undefined)	0	3	.	-11	-9	-1	.	.
CCCCNC(=O)NS(=O)(=O)c1ccc(NC(=O)CSc2nnc(-c3cccs3)n2-c2ccc(OC)cc2)cc1	1	.	.	.	54*	.	62*	23*
Cc1ccsc1/C=N/NC(=O)c1cccc(S(=O)(=O)Nc2ccccc2Cl)c1	-3	-2	1	-7	47*	0	40*	14*
CN1CCN(c2ccc(S(=O)(=O)N3CCOCC3)cc2)CC1	4	-2	.	-2	-3	3	.	.
CCN1C(=O)/C(=C2\SC(=S)N(NC(=O)c3ccccc3O)C2=O)c2ccccc21	9	-8	.	-6	77*	7	86*	58*
Cc1nnc(NC(=O)Nc2cccc(Cl)c2)s1	-1	-13	7	-10	50*	-6	9	12*
c1ccc(CSc2ccc(-c3ccco3)nn2)cc1	7	-2	13	1	1	-7	.	.
COc1ccc(NC(=O)c2ccc3c(c2)NC(=O)CS3)cc1S(=O)(=O)Nc1ccc(Br)cc1	3	7	2	3	8	-1	.	.
CCc1cccc(OCC(=O)Nc2ccc(C(=O)O)cc2NC(=O)COc2cccc(CC)c2)c1	1	4	.	1	78*	3	72*	36*
